In the library only some 18% were active in any assay of this set; here they are far more common.
KAT2A inh = GCN5L2 (KAT2A) acetyltransferase inhibition. GCN5L2 HAT assay, ThioGlo1 CoA-SH fluorescence. Q92830. 0.21% of 390,000 active. Potency, µM (top dose mostly 58.9 µM), actives largely listed as inhibitors. AID 504327
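Titration-based screen in which CoA formation is detected via maleimide probe ThioGlo1 (50uM) turning fluorescent on thiol reaction; substrates H3(1-25) 75uM and acetyl-CoA 70uM, GCN5L2 20nM, 20 min incubation at room temperature.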
DT40 TDP1 no CPT = qHTS for Inhibitors of human tyrosyl-DNA phosphodiesterase 1 (TDP1): qHTS in cells in absence of CPT. DT40 Tdp1-/- hTDP1 cells, no CPT, ATP luminescence, 48 h. Potency, µM (highest dose often 46.2 µM), actives largely listed as inhibitors. 15% of 420,000 active. AID 686978, 2013; further: nearly all actives have a fitted effect of over 55% in size
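Chicken DT40 Tdp1-/- cells complemented with human TDP1, screened without camptothecin (DMSO vehicle only), 400 cells/well. Compounds pin-transferred, cells incubated at 37 °C for at least 48 hr. Growth read as ATP-dependent luminescence (CellTiter-Glo, 30 min at RT).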
VDR inh = vitamin D3 receptor (human) inhibition | VDR-SRC2-3 peptide fluorescence polarization, 2 h | Potency, µM, hits mostly inhibitors | 0.93% of 400,000 active | AID 504847
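The screen uses fluorescence polarization to detect compounds that interfere with recruitment of the SRC2-3 coactivator peptide to VDR; plates are read after 2 h at room temperature.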
PLK1 PBD inh = PLK1 (human) polo-box domain binding inhibition; Plk1 PBD binding of FITC phosphopeptide, fluorescence polarization; P53350; Potency, µM, hits mostly inhibitors; 2.8% of 360,000 active; further: series mostly up to about 57 µM; nearly all actives have a fitted effect of over 65% in size
Target sequence (P53350 whole entry, looked up, the tested form may be a part): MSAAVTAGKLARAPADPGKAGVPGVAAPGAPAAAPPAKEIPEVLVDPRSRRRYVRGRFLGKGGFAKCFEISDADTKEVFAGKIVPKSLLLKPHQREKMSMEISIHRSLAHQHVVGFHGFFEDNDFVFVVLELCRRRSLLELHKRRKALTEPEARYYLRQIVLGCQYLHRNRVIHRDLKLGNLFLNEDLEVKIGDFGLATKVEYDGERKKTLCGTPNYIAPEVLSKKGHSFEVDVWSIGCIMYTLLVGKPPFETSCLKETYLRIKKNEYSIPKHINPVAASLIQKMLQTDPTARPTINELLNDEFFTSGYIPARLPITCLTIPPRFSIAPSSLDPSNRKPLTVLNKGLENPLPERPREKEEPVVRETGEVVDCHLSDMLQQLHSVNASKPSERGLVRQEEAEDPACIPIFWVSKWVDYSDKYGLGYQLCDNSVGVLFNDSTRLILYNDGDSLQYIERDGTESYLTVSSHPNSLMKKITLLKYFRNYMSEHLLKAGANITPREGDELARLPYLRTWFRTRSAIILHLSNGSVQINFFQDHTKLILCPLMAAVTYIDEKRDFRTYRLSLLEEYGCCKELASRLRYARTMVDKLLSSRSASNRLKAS
TDP1 block = TDP1 (human) enzyme inhibition. Q9NUW8. recombinant TDP1, AlphaScreen DNA substrate cleavage. Potency, µM (series often up to 130 µM), actives largely listed as inhibitors. 0.28% of 350,000 active. AID 485290; further: nearly all actives have a fitted effect of over 40% in size
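Here, a 5' biotin and 3' phosphotyrosine-FITC DNA oligonucleotide reports Tdp1 activity: intact substrate bridges AlphaScreen beads, while cleavage leaves a 3' phosphate and drops signal. All incubations at room temperature.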
DT40 TDP1 CPT = growth inhibition of DT40 Tdp1-/-;hTDP1 cells with camptothecin (screen for TDP1 inhibitors); chicken DT40 Tdp1-/-;hTDP1 cells + 20 nM CPT, ATP luminescence, 48 h; Potency, µM (doses to about 46.2 µM), actives largely listed as inhibitors; 12% of 420,000 active; further: nearly all actives have a fitted effect of over 55% in size
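Chicken DT40 Tdp1-/- cells complemented with human TDP1, 400 cells/well, exposed to compounds plus 20 nM camptothecin for at least 48 h at 37 C; viability read as ATP content by CellTiter-Glo luminescence.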
Numbers stand for hits; - = inactive; ? = inconclusive; . = no result given; ! = not active in a repeat; [ ] = another dose, or the depositor's remark. The call rests on the fitted dose curve; in most records, active means well fitted curve in the direction sought with a large enough effect; inconclusive means small, poorly fitted or top-dose-only effect, or another doubt; inactive means no such curve, though single readings can be large; an effect the other way counts as inactive or inconclusive.

SMILES | KAT2A inh | DT40 TDP1 no CPT | VDR inh | PLK1 PBD inh | TDP1 block | DT40 TDP1 CPT
COc1ccc(NS(=O)(=O)c2ccc(N3CCCC3)c(NC(=S)Nc3cccc(S(=O)(=O)N(C)C)c3)c2)cc1 | - | . | . | . | - | .
Cc1cc(C(=O)CN2C(=O)NC(C)(CC(C)C)C2=O)c(C)n1-c1ccc2c(c1)OCO2 (centres undefined) | - | 23µM | - | - | - | ?
Cc1ccc(C)c(C(=O)N(C)CC(=O)Nc2ccccc2C(F)(F)F)c1 | - | - | - | - | - | -
Cc1ccc(NC(=O)CNC(=O)N2CC(=O)Nc3ccccc32)cc1F | - | ? | ? | 7.52µM | - | ?
Cc1oc(=O)c(NC(=O)c2ccccc2)cc1C(N)=O | - | - | - | - | - | -
Cc1cc(OCCn2cnc3ccccc3c2=O)cc(C(C)C)c1 | - | ? | - | 21µM | - | -
CC(NC(=O)[C@H](C)N1C(=O)N2CCc3c([nH]c4ccccc34)[C@@]2(C)C1=O)c1ccccc1 (some centres undefined) | - | ? | - | - | . | 16µM
N#Cc1ccccc1-c1ccc2ncnc(NCCN3CCOCC3)c2c1 | - | - | - | . | . | ?
CCOC(=O)C1(C)CCCCN1C(=O)c1ccc(F)c(C)c1 (centres undefined) | . | ? | . | - | . | -
COc1cc(-c2csc(CCn3nc(C)cc3C)n2)cc(OC)c1OC | - | 18µM | ? | ? | - | 21µM
COc1ccc(Cl)c(Cn2c(NCCN)nc3c2c(=O)n(C)c(=O)n3C)c1 | - | ? | - | . | - | ?
C[N+](C)(C)CCC(=O)c1cccc2ccccc12 | ? | 0.92µM | 2µM | . | - | 0.58µM
Cc1ccc(S(=O)(=O)NCCC(=O)Nc2ccc(Cl)c(Cl)c2)cc1 | - | 16µM | - | - | - | ?
COc1ccc(Nc2nc3c(S(=O)(=O)c4ccccc4)nnn3c3ccc(Cl)cc23)cc1OC | - | - | - | . | - | -
CC(=O)c1cccc(NC(=O)Cn2nc(C)n3cccc3c2=O)c1 | - | 16.4µM | - | . | - | -
O=C(c1cc(COc2cccc3cnccc23)on1)N1CCC(c2ccccc2Cl)C1 (centres undefined) | - | 18µM | - | - | - | 23µM
COc1cc(CN2CCCC(n3cc(C(=O)N4CCCCC4)nn3)C2)cc(OC)c1 (centres undefined) | . | 23.1µM | . | . | . | ?
Fc1ccc(COc2ccc(Br)cc2CNCC2CCCO2)cc1 (centres undefined) | - | ? | - | - | - | ?
CC1(C(=O)Nc2cccc(OC(F)(F)F)c2)Cc2c(-c3ccc(C(N)=O)cc3)ccnc2O1 (centres undefined) | . | 16µM | . | - | . | ?
CC(C)Oc1ccc(CNC(=O)CCCn2c(=O)c3cccn3c3cccnc32)cc1 | - | 16µM | - | . | - | 26µM
C/C(=N\NC(=O)c1nnn(-c2nonc2N)c1CN1CCC(C)CC1)c1ccc(Br)cc1 | . | ? | . | - | . | ?
Cc1nc(N=Nc2cc(S(=O)(=O)O)c3cc([N+](=O)[O-])cc(S(=O)(=O)O)c3c2)c(COP(=O)(O)O)c(C=O)c1O | ? | - | 40µM! | . | ? | ?
CCOc1cc2sc(N3CCC(C(=O)Nc4ccccc4Cl)CC3)nc2cc1Br | - | ? | - | . | - | ?
CCCCN1C(=O)C(O)(CC(=O)c2ccc(CC)cc2)c2cc(Br)ccc21 (centres undefined) | - | 18µM | - | . | . | ?
O=C(CN1C(=O)COc2ccc(S(=O)(=O)N3CCCCCC3)cc21)Nc1cccc(Cl)c1 | - | 21µM | - | . | - | ?
SMILES | KAT2A inh | DT40 TDP1 no CPT | VDR inh | PLK1 PBD inh | TDP1 block | DT40 TDP1 CPT
Cc1ccc(C)c(C(=O)Cn2c(NCCO)nc3ccccc32)c1 | - | - | - | - | . | ?
CCC(C(=O)NCCc1ccc(SC)cc1)n1nc(C)c2c(C)n(-c3ccc(C)cc3)nc2c1=O (centres undefined) | - | 16µM | - | . | - | 13µM
Cc1ccc(S(=O)(=O)N2CCN(C(=O)COC(=O)C3(C)CC3(Cl)Cl)CC2)c(C)c1 (centres undefined) | - | ? | - | - | - | 23µM
CN(CC(=O)Nc1ccccc1Cl)C(=O)c1ccc(N2CCCCCC2)c([N+](=O)[O-])c1 | - | 18µM | - | - | - | 23µM
CCOC(=O)c1sc(NC(=O)c2ccccc2OC)nc1C | - | ? | - | - | - | 8.2µM
CCOC(=O)CN1C(=O)N[C@@H](c2cccc(C(F)(F)F)c2)[C@H](C(=O)OC)[C@H]1C | . | . | . | . | -[12.3 µM] | .
NC(=O)c1csc(C2OC(CO)C(O)C2O)n1 (centres undefined) | . | 0.026µM | . | - | . | 0.046µM
CCCCn1c(CCC(=O)O)nc2cc(S(=O)(=O)N(CC)CC)ccc21 | - | - | - | - | - | -
CN(CCOc1ccccc1)C(=O)c1cc(S(=O)(=O)N2CCOCC2)ccc1Cl | - | ? | - | - | . | -
COc1ccc(/C=C/C(=O)C(C(N)=O)=C2SCCS2)cc1 | - | ? | - | - | - | ?
CCOCCCNC(=O)C(NC(=O)Cc1c[nH]c2ccccc12)c1ccccc1 (centres undefined) | - | - | - | - | - | -
CCOC(=O)C1(Cc2ccc(Cl)cc2)CCN(C(=O)c2sc(C)nc2C)CC1 | - | 9.2µM | - | - | - | 12µM
Cc1ccc(N2CCn3c2nc2c3c(=O)n(CCCc3ccccc3)c(=O)n2C)cc1C | - | - | - | . | - | -
CCOc1ccc(NC(=O)CSc2nccn2Cc2ccco2)cc1 | - | ? | - | - | - | ?
Cn1cccc1C(=O)N1CCC2(CCN(Cc3ccncc3)CC2)CC1 | - | - | - | . | . | -
COc1ccc(CNC(=O)c2ccccc2SCC(=O)NCc2ccco2)cc1 | - | - | - | - | - | -
COCC1CCN(C(=O)C2CCN(c3nc(-c4ccccc4)nc4c3CCC4)CC2)C1 (centres undefined) | - | ? | - | - | - | ?
COC(=O)c1scc(-c2ccc(C)cc2)c1S(=O)(=O)Nc1cc(C)c(Cl)cc1OC | - | 23µM | - | . | - | 4.6µM
Cc1onc(-c2ccccc2)c1C(=O)N/N=C(\N)COc1ccc(Cl)cc1 | - | ? | - | - | - | 16µM
N#Cc1c(N)sc2c1CCCCCC2 | - | - | - | - | - | -
CC(=O)N1N=C2/C(=C/c3ccccc3)CCCC2C1c1ccccc1 (centres undefined) | - | ? | 71µM | 27µM | - | ?
Clc1ccc2oc3c(Cl)ncnc3c2c1 | - | 6.51µM | - | - | - | 18.4µM
